Reference: PubChem BioAssay (NCATS)
Inconclusive results are not listed. A call without a number means that no potency is given here. Calls of active or inactive are those of the source. Calls follow the shape of the dose curve; as a rule, active = well fitted inhibition curve with a large enough effect; inconclusive = small, poorly fitted or top-dose-only effect; inactive = no such curve, though single readings can be large or run the other way.

Assays:
[1] = tested on: Zika virus NS2B-NS3 protease (unlinked complex); assay: Primary screen GU Rhodamine qHTS for Zika virus inhibitors: Unlinked NS2B-NS3 protease assay (AID 1347159); also: nearly all actives have a fitted effect of over 60% in size
Summary of the method: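 Enzyme 25 nM in Tris-HCl pH 8.0 + 0.01% Tween 20; compounds up to 114 microM, 15 min RT dark; + Rhod110 substrate 1.5 microM; read t0 and 15 min; delta fluorescence → % inhibition → 4-parameter Hill fit.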

[2] = tested on: Zika virus NS2B-NS3 protease (linked construct); assay: Primary screen NINDS Rhodamine qHTS for Zika virus inhibitors (AID 1347160); also: nearly all actives have a fitted effect of over 55% in size
Summary of the method: (§1)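 Enzyme (25 nM, linked NS2B-NS3) was preincubated 15 min with compound in 10 mM Tris-HCl pH 8.0, 0.01% Tween 20. Rhodamine110 substrate (1.5 microM) was then added and fluorescence read at start and after 15 min.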

[3] = Confirmatory screen NINDS Rhodamine qHTS for Zika virus inhibitors (AID 1347161);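 also: purified Zika NS2B-NS3 protease with linked NS2B cofactor domain and Rhodamine110 peptide substrate; series mostly up to about 110 µM; nearly all actives have a fitted effect of over 60% in size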
Summary of the method: as §1

Compound: COc1ccc(NC(=O)c2ccc(-c3ccc(C(=N)N)cc3C)cc2)cc1N1CCN(C)CC1
- Potency [1]: inactive
- Potency [2]: inactive

Compound: O=C(NCCCc1ccccc1)c1cccc(-c2cc(O)c3ncccc3c2)c1
- Potency [3]: inactive

Compound: NS(=O)(=O)Nc1ncnc(OCCOc2ncc(Br)cn2)c1-c1ccc(Br)cc1
- Potency [2]: inactive

Compound: C=C1C(=O)O[C@@H]2C[C@H](C)C3=CC(=O)[C@H](O)[C@@]3(C)C[C@H]12
- Potency [2]: inactive

Compound: C[C@@H](O[C@H]1OCCN(Cc2nn(P(=O)(O)O)c(=O)[nH]2)[C@H]1c1ccc(F)cc1)c1cc(C(F)(F)F)cc(C(F)(F)F)c1
- Potency [2]: inactive

Compound: COc1ccc(C(=O)O[C@H]2C=COC=C3C=C4C(=O)N(C)C(=S)C(=O)N4[C@@H]32)cc1Oc1cc(C=O)ccc1O
- Potency [2]: inactive

Compound: CCOC(=O)c1cnn(-c2ccccc2)c1NC(=O)c1cc2nc(-c3ccco3)cc(C(F)(F)Cl)n2n1
- Potency [2]: inactive

Compound: C/C=C(\C)C(=O)O[C@H]1C=C(CO)C(=O)[C@H](OC(C)=O)[C@H]1C(C)C
- Potency [2]: inactive

Compound: O=C(NCc1cccs1)c1cc2nc(-c3ccco3)cc(C(F)(F)Cl)n2n1
- Potency [2]: inactive

Compound: COc1cc(-n2cnc3cc(-c4ccc(Cl)cc4)sc3c2=O)ccc1OCCN1CCCC1
- Potency [2]: inactive

Compound: COc1cc2c(Nc3cc(F)c(Cl)c(Cl)c3)ncnc2cc1OCC1CCCN(C)CCC1
- Potency [2]: inactive

Compound: CC(C)S(=O)(=O)Nc1ccc(F)c(C(=O)c2c[nH]c3ncc(-c4cccnc4)cc23)c1F
- Potency [2]: inactive

Compound: CC(C)c1ccc(-c2cc(=O)c3ccccc3o2)cc1
- Potency [2]: inactive

Compound: O=C(Nc1cccc2cccnc12)c1ccc(N2C(=O)[C@@H]3C4C=CC(C4)[C@@H]3C2=O)cc1
- Potency [2]: inactive

Compound: Nc1nc(NC2CC2)cc(-c2cccc(Cl)c2Cl)n1
- Potency [2]: inactive

Compound: CC(C)(C)c1ccc2c(c1)CC[C@H]2NC(=O)Nc1cccc2[nH]ncc12
- Potency [2]: inactive

Compound: C=C1CCCC2(C)CCC(C(C)(C)OC3OC(C)C(O)C(O)C3OC(=O)/C(C)=C\C)CC12 (centres undefined)
- Potency [2]: inactive

Compound: COC(=O)c1cc(Br)cnc1N1CCC(NC2CCCCC2)C(O)C1 (centres undefined)
- Potency [2]: inactive

Compound: COC(=O)N1CCC(n2ncc3c(N4CCOCC4)nc(-c4ccc(NC(=O)NC5CC5)cc4)nc32)CC1
- Potency [2]: inactive

Compound: CC1=C(c2ccc(NC(=O)c3c(F)cccc3F)cc2)CN(c2nccs2)CC1
- Potency [2]: inactive

Compound: Cc1cc2ncc(C(=O)NCC(C)(C)NCC(=O)N3CCC[C@H]3C#N)cn2n1
- Potency [2]: inactive

Compound: O=C(NCCCN1CCC2(CC1)OCc1ccccc12)[C@H]1CCCN1Cc1ccccc1
- Potency [2]: inactive

Compound: CC(C)n1cnc2c(-c3cnc(N)nc3)nc(N3CCOCC3)nc21
- Potency [2]: inactive

Compound: C=C1C(=O)O[C@H]2C1CCC(C)=C1C(=O)C=C(C)[C@@]12O (some centres undefined)
- Potency [2]: inactive

Compound: C/C=C(\C)C(=O)OC1C(C)C2(O)C(C=C(CO)CC3(O)C(=O)C(C)=CC32)C2C(C)(C)C12OC(C)=O (centres undefined)
- Potency [2]: inactive

Compound: CC1CC(=O)C2=C(C1)C1OC1C1(O)C2C(=O)c2cccc(O)c2C1O (centres undefined)
- Potency [2]: inactive

Compound: COC(=O)C1=COC(O[C@@H]2O[C@H](CO[C@@H]3O[C@H](COC(=O)/C=C\c4ccc(O)cc4)[C@@H](O)[C@H](O)[C@H]3O)[C@@H](O)[C@H](O)[C@H]2O)C2C(CO)=CCC12 (some centres undefined)
- Potency [2]: inactive

Compound: O=C(Nc1ccc(C(O)(C(F)(F)F)C(F)(F)F)cc1)c1ccc(C(F)(F)F)cc1
- Potency [2]: inactive

Compound: O=C(NCC1CCN(Cc2cccc(Cl)c2)CC1)[C@@H]1CCCN(c2ncnc3c2nc2n3CCCC2)C1
- Potency [2]: inactive

Compound: CN1c2c(nc(N)[nH]c2=O)NC[C@@H]1CNc1ccc(C(=O)N[C@@H](CCC(=O)O)C(=O)O)cc1
- Potency [2]: inactive

Compound: C/C=C/[C@@H]1C=C[C@@H]2C[C@H](C)CC[C@H]2[C@]1(C)/C(O)=C1/C(=O)[C@@H](CO)N(C)C1=O
- Potency [2]: inactive

Compound: COc1c(C(O)CC(C)C)ccc2c1C(=O)OCc1cc(C)cc(O)c1O2 (centres undefined)
- Potency [2]: inactive

Compound: COc1ccc(-c2c(C)nn3c(NCCN4CCOCC4)cc(C)nc23)cc1OC
- Potency [2]: inactive

Compound: O=C(COc1ccc2ccccc2c1Br)Nc1cccnc1
- Potency [2]: inactive

Compound: CC(=O)OCC(=O)[C@@]12O[C@@H]1C[C@H]1[C@@H]3CC=C4C[C@@H](O)CC[C@]4(C)[C@H]3CC[C@@]12C
- Potency [2]: inactive

Compound: CCS(=O)c1nc(-c2cccc(OCc3ccccc3)c2)cc(C(F)(F)F)n1 (centres undefined)
- Potency [2]: inactive

Compound: C=C(C(=O)OC[C@H]1O[C@@H](OC(=O)/C=C/c2ccccc2)[C@H](O)[C@@H](O)[C@@H]1O)C(O)CO (some centres undefined)
- Potency [2]: inactive

Compound: Cc1ccc(C(C)C)c(O[C@@H]2O[C@H](CO)[C@@H](O)[C@H](O)[C@H]2O)c1
- Potency [2]: inactive
